The values below come from PubChem BioAssay (NCI).

Each structure is given as a SMILES string. About 83,000 compounds went through this panel and 20% of them were active in at least one assay; those are over-represented in the sample as a whole.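 For each line, cells grew in 96-well plates with the test compound present at a single concentration for 48 hours.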 The source made the active and inactive calls.

The experiment has as its system PC-3 prostate. The experiment is described as follows: NCI-60 one-dose screen, 48 h (100 = growth as untreated, 0 = no growth, -100 = all killed). To be noted: 10 µM unless noted. The protocol: Growth inhibition of the PC-3 human tumor cell line is measured as a screen for anti-cancer activity. Cells are grown in 96 well plates and exposed to the test compound for 48 hours. Compounds are tested at a single concentration, which is 10^-5 M for most compounds. The reported endpoint is percent growth (GI% or GIPRCNT), where numbers from 0 - 100% represent growth inhibition, and numbers from -100% - 0 represent cell death. For example, a value of 40 represents 60% growth inhibition. A value of 0 means no net growth occurred over the course of the experiment. A value of -40 indicates 40% of cells at the beginning of the experiment died by the end of the experiment. A value of -100 means all cells are dead at the end of the experiment.
NCI-60 Human Tumor Cell Lines Screen was performed using the standard one-dose NCI protocol, which is described in more detail at https://dtp.cancer.gov/discovery_development/nci-60/default.htm.
Compounds with GIPRCNT values below 10 were considered active. Activity score was based on GIPRCNT using the following formula: […]
Score is 0 for GIPRCNT values of 100 or above, 50 for GIPRCNT values of 0, and 100 for GIPRCNT values of -100.
Regarding `CCNC(=O)OCCc1c2ccccc2nc2ccccc12`, the growth is 43.9% (inactive).
With `CN(C)c1ccc2c(N(C)C)cc(N(C)C)nc2c1` the figure was 72.6% (inactive); with `CCOC(=O)CSCCC#N`, 97.8% (inactive); with `Cc1ccc([N+](=O)[O-])c(C)n1`, 89.7% (inactive).
The value for `NNc1ncnc2c1ncn2C1OC(CO)C(O)C1O` (stereo not given) was 32.3% (inactive).
The value for `COc1cc(OC)c2cc(C(=O)c3ccc(C#N)cc3)c(=O)oc2c1` was 107% (inactive); that for `CC(=O)c1cccs1` was 98.3% (inactive).
Take `CC(C)Sc1ncnc2nc[nH]c12`: the growth was 91.6% (inactive).
Turning to `COc1ccc(C2CCCCC2=O)cc1` (stereo not given), the growth was 95.4% (inactive).
With `BrCc1cccc(C[P+](c2ccccc2)(c2ccccc2)c2ccccc2)c1` the figure was 23.2% (inactive).
The value for `Cc1cc(Nc2ccc3c(c2)OCO3)c2cc3c(cc2n1)OCO3` was 10.6% (inactive).
The value for `CCOC(=O)C1(N)CCCCC1` was 96.6% (inactive).
Take `COc1cccc(N=CNc2cccc(OC)c2)c1`: the growth is 84.2% (inactive).
With `O=C(Oc1ccccc1Cl)c1ccc(Cl)cc1Cl` the figure was 93.6% (inactive).
As for `CCCCn1cnc2c(=O)[nH]cnc21`, the growth is 94.2% (inactive).
With `COC(=O)c1ccc([N+](=O)[O-])c(C)c1` the figure was 93.4% (inactive).
With `Oc1cc(O)c2c(c1)O[C@H](c1ccc(O)c(O)c1)[C@@H](O)C2` the figure was 93.3% (inactive); with `CCOC(=O)CNC(=O)Sc1ccc(C(C)(C)C)cc1`, 106% (inactive).
With `CC1CN(CCO)CC(C)O1` (stereo not given) the figure was 104% (inactive).
Take `O=Cc1ccc(Cl)c(Cl)c1`: the growth was 94.6% (inactive).
The value for `NC(=O)OCCO` was 98.5% (inactive).
With `O=C(Nc1cccc(Cl)c1)c1ccc(Cl)cc1Cl` the figure was 82.2% (inactive).
With `Cc1[nH]c(=S)[nH]c(=O)c1C` the figure was 102% (inactive).
As for `CC(C)(C)CC1(C)NC(=O)NC1=O` (stereo not given), the growth was 106% (inactive).
The value for `CC(=O)NC(CCc1ccc(Cl)c(Cl)c1)c1cccc(O)c(=O)c1` (stereo not given) was 38.9% (inactive); that for `O=C(O)c1ccc(OCc2ccccc2)cc1` was 90.4% (inactive).
The value for `O=CNCCc1ccccc1` was 91.4% (inactive); that for `Nc1nc2nnc(-c3ccccc3)c(-c3ccccc3)n2n1` was 86.5% (inactive); that for `O=c1cc(C(F)(F)F)[nH]c(=S)[nH]1` was 116% (inactive).
With `CC(=O)N(C)N=Nc1ccc(C)cc1` the figure was 97.7% (inactive); with `CC(C)(C)[Si](C)(C)OCC1OC(n2cnc3c(N)ncnc32)CC1OS(C)(=O)=O` (stereo not given), 103% (inactive); with `Clc1ccc(C(SCc2ccccc2)SCc2ccccc2)cc1`, 85.9% (inactive).
As for `CC1=CC(=Nc2ccc(N(C)C)cc2)C=C(C)C1=O`, the growth is 69.9% (inactive).
With `O=C(O)c1c[nH]c2ccccc2c1=O` the figure was 97.6% (inactive).
The value for `CCOP(=O)(OCC)/C(=C\N1C(=O)CC(=O)NC1=S)C(=O)OC` was 97.8% (inactive); that for `CC(CO)(CO)C(=O)O` was 94.9% (inactive); that for `C=CCC(OC(C)=O)c1ccc(OC)c(OC)c1` (stereo not given) was 92.5% (inactive).
Turning to `Cc1ccc(C(C)C)c(OCC(=O)O)c1`, the growth is 98.7% (inactive).
With `COc1cccc(C(=O)O)c1OC` the figure was 96.3% (inactive).
With `CC12CCC3c4ccc(O)cc4CCC3C1CCC2=O` (stereo not given) the figure was 85.3% (inactive).
